PubChem BioAssay (NCATS)
Where “and” joins values, the source holds several entries; their conditions need not be identical. Identical values can stand only once. Records with an inconclusive call do not appear. Calls of active or inactive are those of the source. Unless noted, the call rests on the fitted dose curve; in most records, active means well fitted curve in the direction sought with a large enough effect; inconclusive means small, poorly fitted or top-dose-only effect, or another doubt; inactive means no such curve, though single readings can be large; an effect the other way counts as inactive or inconclusive.

Key:
[1] = qHTS for Activators of Parkin Expression: LOPAC Validation Assay (FLuc Reporter) (AID 720573;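 further: 0% = DMSO and 100% = positive control compounds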)
Outline: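 FLuc signal from Parkin-promoter coincidence reporter neuronal cells, normalized to DMSO and positive control (100%). Cells (1,500/well) pre-incubated 24 h, then exposed to LOPAC compounds in 7-point dose response for 24 h at 37 C, 5% CO2.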

[2] = biological target: T1, Hexokinase-4 (Homo sapiens) + Glucokinase regulatory protein (Homo sapiens) (UniProt P35557+Q14397); experiment: qHTS assay for inhibitors of recombinant human GCK-GKRP interaction: Diaphorase-coupled assay (AID 743205)
Outline: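 A kinetic fluorescence read (Ex 525/Em 590 nm, every minute for 30 minutes) tracked resorufin from a G6PDH-diaphorase coupled GCK reaction. It contained 10 nM GST-GCK, 10 nM FLAG-GKRP, 5 mM glucose, 0.4 mM ATP in Hepes pH 7.6. Normalized to with/without-enzyme DMSO controls.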

[3] = biological target: T1, Hexokinase-4 (Homo sapiens) + Glucokinase regulatory protein (Homo sapiens); experiment: qHTS assay for inhibitors of recombinant human GCK-GKRP interaction: ADP-Glo assay (AID 743206);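 further: plate controls were DMSO plus enzyme for no effect and no enzyme for full effect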
Outline: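 GST-GCK and FLAG-GKRP (15 nM each in the dispensed mix, with 2 uM S6P) react with 0.4 mM ATP and 5 mM glucose (final) in Hepes pH 7.6 for 60 min at room temperature. ADP is measured by ADP-Glo luminescence.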

[4] = qHTS Assay for Identifying Gametocytocidal Compounds (AID 743244); further: potency means the concentration at half of the fitted maximal effect;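 on max response: on the % scale 0 is the no-effect control and ±100 the full control effect; actives lower the fluorescent signal which means gametocytes are killed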; conditions: P. falciparum 3D7 stage III-V gametocytes, alamarBlue, 72 h; max response: stronger effect = lower value
Outline: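 A resazurin-based viability read-out was applied to mature P. falciparum gametocytes: 72 h compound treatment, then 24 h dye incubation, with falling fluorescence signalling gametocytocidal effect.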

[5] = qHTS assay for measurement of the activity of small molecule inhibitors on Zika virus induced Caspase-3 activity in human iPSC derived neural progenitor cells (hNPCs) (AID 1224857); further: nearly all actives have a fitted effect of over 65% in size; further: potency means the concentration at half of the fitted maximal effect
Outline: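 Quantitative HTS format: human iPSC neural progenitors, 1 h compound pretreatment, ZIKV 2 FFU/cell for 6 h at 37 C. Percent inhibition derived from luminescent caspase-3/7 signal between uninfected and infected controls.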

[6] = qHTS assay for measurement of the activity of small molecule inhibitors on Zika virus induced Caspase-3 activity in human astrocytoma cells (AID 1224859);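 further: plate controls were ZIKV-infected untreated cells for no effect and uninfected cells for full effect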
Outline: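 Readout is luminescence from Caspase-Glo 3/7 added after a 6 h ZIKV infection (2 FFU/cell) of compound-pretreated (1 h) SNB-19 cells; data expressed as % inhibition versus uninfected and infected wells.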

[7] = qHTS assay for small molecule agonists of the antioxidant response element (ARE) signaling pathway measured by Nrf2-dependant transcriptional activity (AID 720636; active means well fitted curve in the direction sought with a large enough effect in the repeat runs; an effect the other way counts as inactive or inconclusive; further: % of control where 0% means no effect)
Outline: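 ARE-luc HepG2 cells carrying an Nrf2-responsive luciferase reporter, in medium with 1% dialyzed FBS, exposed to compound for 16 hr at 37 C, 5% CO2. Luminescence read 30 min after ONE-Glo addition.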

[8] = qHTS assay for small molecule agonists of the antioxidant response element (ARE) signaling pathway measured by Nrf2-dependant transcriptional activity - cell viability counter screen (AID 720653; active means well fitted curve in the direction sought with a large enough effect in the repeat runs; an effect the other way counts as inactive or inconclusive; further: on the % scale 0 is the no-effect control and ±100 the full control effect); conditions: ARE-bla HepG2 viability, CellTiter-Glo ATP luminescence, 16 h; max response: stronger effect = lower value
Outline: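 ARE-bla HepG2 cells (2,000/well) rested 5 hrs at 37C/5% CO2, then exposed to compounds in DMSO for 16 hrs. Viability was read in the same wells as intracellular ATP by luminescence, 30 min at room temperature after reagent addition.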

[9] = biological target: T1, Hexokinase-4 (Homo sapiens) + Glucokinase regulatory protein (Homo sapiens); experiment: qHTS assay for inhibitors of recombinant human GCK-GKRP interaction: HTRF assay (AID 743207);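 further: 0% = DMSO with GCK present and -100% = DMSO wells lacking GCK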
Outline: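 After 60 min equilibration at room temperature with anti-FLAG XL665 and anti-GST antibodies, FRET ratio (665/615 nm, excitation 320 nm) was read. Proteins: GST-GCK and FLAG-GKRP, each 5 nM, plus 2 uM S6P, pH 7.1 buffer; GCK-free wells define minimum signal.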

[10] = qHTS assay for cell viability of the p53RE-bla HCT-116 cell line (AID 743292); further: on the % scale 0 is the no-effect control and ±100 the full control effect; nearly all actives have a fitted effect of over 55% in size
Outline: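 CellSensor p53RE-bla HCT-116 cells (4,000/well) pre-incubated 5 h at 37 C, then exposed to compounds in DMSO for 16 h at 37 C. Viability read as ATP content by CellTiter-Glo luminescence after 30 min at room temperature.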

[11] = qHTS assay to identify small molecule inhibitors of chordoma cells - UCH-2 (AID 1259356); further: on the % scale 0 is the no-effect control and ±100 the full control effect
[12] = qHTS profiling for inhibitors of Plasmodium falciparum (3D7) proliferation (AID 743322; call rule not given here;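 further: infected erythrocytes exposed to compound for 72 h before lysis; 100% = DMSO vehicle wells and 0% = 0.29 µM artemisinin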); conditions: P. falciparum 3D7 proliferation; at 28.7 µM (top of the series) unless noted
Outline: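 Erythrocytes infected with P. falciparum (0.3% parasitemia, 2.5% hematocrit) incubated with compounds 72 h at 37 C, 5% CO2. Lysis with saponin/Triton buffer containing SYBR Green I, overnight at room temperature in the dark; DNA fluorescence (485/535 nm) normalised to 0.29 uM artemisinin and DMSO.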

[13] = qHTS profiling for inhibitors of Plasmodium falciparum (DD2) proliferation (AID 743323; call rule not given here); conditions: lower = more inhibition; at 28.7 µM (top of the series) unless noted
Outline: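 Parasite DNA quantified by SYBR Green fluorescence (ex 485, em 535 nm) after saponin/Triton lysis and overnight dark incubation. Cultures: 0.3% parasitemia, 2.5% hematocrit, 72 h, 37 C; data scaled between DMSO and 0.29 uM artemisinin.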

[14] = qHTS assay to identify small molecule inhibitors of chordoma cells - UCH-1 (AID 1259355); further: on the % scale 0 is the no-effect control and ±100 the full control effect; nearly all actives have a fitted effect of over 55% in size
Outline: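 Luminescent ATP read-out (CellTiter-Glo, 30min at room temperature) measured viability of UCH-1 cells exposed for 48hr to test drugs at 15 concentrations, co-dosed with a five-agent combination of auranofin, camptothecin, doxorubicin, rubitecan and topotecan.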

T1 sequence (P35557 whole entry, looked up): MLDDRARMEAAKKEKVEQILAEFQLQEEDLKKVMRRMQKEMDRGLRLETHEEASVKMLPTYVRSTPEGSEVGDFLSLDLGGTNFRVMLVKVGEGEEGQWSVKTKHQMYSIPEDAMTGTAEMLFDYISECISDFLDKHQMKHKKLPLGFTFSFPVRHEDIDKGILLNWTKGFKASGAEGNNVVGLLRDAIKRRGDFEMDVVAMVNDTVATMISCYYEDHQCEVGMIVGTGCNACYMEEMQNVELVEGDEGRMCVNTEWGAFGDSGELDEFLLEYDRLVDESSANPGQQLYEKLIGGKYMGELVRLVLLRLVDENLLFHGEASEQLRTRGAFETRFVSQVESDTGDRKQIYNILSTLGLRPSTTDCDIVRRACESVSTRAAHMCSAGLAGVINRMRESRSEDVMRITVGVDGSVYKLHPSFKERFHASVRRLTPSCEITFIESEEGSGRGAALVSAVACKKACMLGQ
T1 sequence (Q14397 whole entry, looked up): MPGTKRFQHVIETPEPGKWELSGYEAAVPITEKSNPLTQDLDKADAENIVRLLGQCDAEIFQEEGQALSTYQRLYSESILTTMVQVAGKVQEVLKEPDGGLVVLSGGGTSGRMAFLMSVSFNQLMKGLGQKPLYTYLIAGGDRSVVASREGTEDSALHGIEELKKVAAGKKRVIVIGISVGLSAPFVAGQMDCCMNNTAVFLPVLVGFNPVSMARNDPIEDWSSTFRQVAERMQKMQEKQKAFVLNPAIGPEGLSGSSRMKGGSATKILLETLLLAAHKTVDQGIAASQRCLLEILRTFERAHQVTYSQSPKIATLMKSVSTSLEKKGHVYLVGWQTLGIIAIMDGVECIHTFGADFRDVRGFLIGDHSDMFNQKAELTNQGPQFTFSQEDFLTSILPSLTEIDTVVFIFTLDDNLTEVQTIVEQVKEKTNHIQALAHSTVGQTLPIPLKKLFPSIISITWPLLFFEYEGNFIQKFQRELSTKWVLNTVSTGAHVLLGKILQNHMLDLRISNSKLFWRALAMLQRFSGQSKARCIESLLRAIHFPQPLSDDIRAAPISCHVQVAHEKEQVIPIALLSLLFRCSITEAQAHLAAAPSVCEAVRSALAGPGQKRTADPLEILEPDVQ

CN1C2CC(OC(=O)[C@H](CO)c3ccccc3)CC1C1OC12 (some centres not stated)
inactive: Potency [1] | outcome [2] | Potency [3] | max response [4] 21.9% | Potency [5] | Potency [6]

c1cnc2c(c1)ccc1cccnc12
inactive: Potency [7] | max response [8] -9.05% | outcome [2] | Potency [3] | Potency [9] | Potency [10] | Potency [5] | Potency [6]
active: Potency [4] 1.87 µM

CC(C(=O)O)c1ccc(C(=O)c2cccs2)cc1 (configuration not stated)
active: Potency [5] 22.4 µM
inactive: max response [4] 13.3% | Potency [11]

CN1CC(=O)N/C1=N/C(=O)Nc1cccc(Cl)c1
inactive: Potency [1] | outcome [2] | Potency [3] | Potency [9] | max response [4] 11.6% and 35.9% | Potency [14]
102%: remaining parasite growth % (stronger effect = lower value) [12]
106%: activity, percent of control [13]
active: Potency [5] 11.2 µM

CSc1ccccc1N1CCN(CCCCCC(=O)NC2CCCc3ccccc32)CC1 (configuration not stated)
inactive: Potency [1] | outcome [2] | Potency [3] | max response [4] 6.9% | Potency [5] | Potency [6]

O=C(O)CCCC[C@@H]1CCSS1
inactive: Potency [1] | outcome [2] | Potency [3] | max response [4] 7.49% | Potency [5] | Potency [6]

C[C@@H](CN1CCC(Cc2ccccc2)CC1)[C@@H](O)c1ccc(O)cc1
inactive: Potency [1] | outcome [2] | Potency [3] | Potency [9] | max response [4] 31% | Potency [5]

CN1[C@@H](CC(=O)c2ccccc2)CCC[C@H]1C[C@H](O)c1ccccc1
inactive: outcome [2] | Potency [3] | Potency [5] | Potency [11]

NC[C@H]1O[C@@H](n2cnc3c(N)ncnc32)[C@H](O)[C@@H]1O
inactive: outcome [2] | Potency [3] | Potency [9] | max response [4] -2.15% | Potency [5] | Potency [6]

COC1=C(OC)C(=O)c2ccccc2C1=O
inactive: Potency [1] | outcome [2] | Potency [3] | Potency [9] | Potency [5] | Potency [6]
active: Potency [4] 3.98 µM

O=C(/C=C/c1ccc(O)c(O)c1)OCCc1ccccc1
inactive: outcome [2] | Potency [3] | Potency [9] | Potency [5] | Potency [6]
